Source: PubChem BioAssay (The Scripps Research Institute Molecular Screening Center)
CHO-K1 Ca PAM – nonselective calcium activators in parental CHO-K1 cells, primary screen, counter-screen for M1 PAM project, cell-based, Fluo-8 calcium fluorescence, full deck, 1536-well; ATP EC20; 0% at ATP EC20, 100% at ATP max; 360,000 compounds, 0.02% hits; AID 602247, 2012; activation, % at 3 µM;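 active = activation above the run cutoff, the mean activation of all test compounds plus 3 SD, cut at about 40% in these data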;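 note: peak over basal fluorescence ratio in a 140 s read after ATP addition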
M1 ag – human M1 muscarinic receptor agonists, primary screen, Fluo-8 calcium fluorescence, CHO-K1 cells, HTS; Muscarinic acetylcholine receptor M1 (Homo sapiens), P11229; CHO-K1 hM1, agonist mode; 0% DMSO, 100% acetylcholine EC100; activation, % at 3 µM; 360,000 compounds, 0.33% hits; AID 588814, 2011;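 active = activation above the run's mean compound activation plus 3 SD, cut at about 16% in these data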;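 note: peak over basal fluorescence ratio within a 140 s kinetic read after compound addition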
Target sequence (P11229 whole entry, looked up): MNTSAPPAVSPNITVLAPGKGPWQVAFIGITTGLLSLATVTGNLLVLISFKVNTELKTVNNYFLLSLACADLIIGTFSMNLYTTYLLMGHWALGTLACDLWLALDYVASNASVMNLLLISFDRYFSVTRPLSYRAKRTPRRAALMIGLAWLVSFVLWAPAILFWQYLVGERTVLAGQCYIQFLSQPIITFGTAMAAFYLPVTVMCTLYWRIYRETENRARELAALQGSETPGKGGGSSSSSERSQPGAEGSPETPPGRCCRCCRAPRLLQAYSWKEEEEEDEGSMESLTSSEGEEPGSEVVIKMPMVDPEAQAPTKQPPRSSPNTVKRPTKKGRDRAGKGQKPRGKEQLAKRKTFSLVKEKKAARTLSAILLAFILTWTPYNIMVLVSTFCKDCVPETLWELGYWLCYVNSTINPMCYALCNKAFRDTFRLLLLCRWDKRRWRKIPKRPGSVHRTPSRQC
M1 PAM – human M1 muscarinic receptor positive allosteric modulators, primary screen, CHO-K1 cells, Fluo-8 calcium fluorescence, 1536-well. AID 588819, 2011. 360,000 compounds, 0.088% hits. CHO-K1 hM1, ACh EC20; 0% = ACh EC20, 100% = maximal ACh. activation, % at 3 µM. Muscarinic acetylcholine receptor M1 (Homo sapiens), P11229; in the data active = activation above about 19%, passing the limit was not always enough
M1 ag parental – counter-screen for M1 agonists: effect in parental CHO-K1 cells; Fluo-8 calcium fluorescence; scaled to maximal ATP response, vehicle zero; activation, % at 3 µM; 360,000 compounds, 0.48% hits; AID 602248, 2012; in the data active = activation above about 15%;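 note: untransfected CHO-K1 host cells lacking M1 receptor as counterscreen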
CHO-K1 Ca antag – M1 antagonist counterscreen hit in parental CHO-K1 cells; ATP-induced calcium, Fluo-8 fluorescence; inhibition, % at 3 µM; 360,000 compounds, 0.6% hits;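 active = inhibition above a per-plate cutoff, the plate's mean sample inhibition plus 3 SD, cut at about 24% in these data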;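 note: 0% = DMSO plus EC80 ATP and 100% = DMSO alone without ATP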
M1 antag – human M1 muscarinic receptor antagonists, primary screen, CHO-K1 cells, Fluo-8 calcium fluorescence, 1536-well | inhibition, % at 3 µM | Muscarinic acetylcholine receptor M1 (Homo sapiens), P11229 | CHO-K1 hM1, ACh EC80 antagonist | 360,000 compounds, 1.3% hits;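 active = percent inhibition above its own plate's cutoff, namely the mean of that plate's compound wells plus 3 SD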;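 note: peak over basal fluorescence ratio during 140 s after agonist addition; 0% = ACh EC80 plus DMSO and 100% = DMSO alone without agonist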
The depositor's hits bear a star; . = no result given. Shown are actives, neighbours in structure and some others; about 2.4% of the full set was active somewhere.

SMILES	CHO-K1 Ca PAM	M1 ag	M1 PAM	M1 ag parental	CHO-K1 Ca antag	M1 antag
COc1ccccc1C(CNC(=O)c1cccc(NS(=O)(=O)c2ccc(C)c(F)c2)c1)N1CCCC1 (centres undefined)	-10.9	-7.5	-26.2	1.4	-7.7	84.0*
O=C(c1ccc(-c2nc3ccccc3s2)o1)N1CCN(c2ccccc2O)CC1	-8.6	-3.3	-2.0	1.1	30.1*	11.2
Cc1ccc(S(=O)(=O)CC(c2ccccc2)N2CCOCC2)cc1 (centres undefined)	-1.4	-2.3	4.1	-0.3	4.2	-10.3
N#CC1=C(N)OC2=C(CC/C2=C\c2ccccc2)C1c1ccccc1 (centres undefined)	1.6	17.9*	-10.4	20.7*	26.2*	30.8*
COCCNC(=O)C1(C)CCN(C(=O)c2ccc3sccc3c2)C1 (centres undefined)	6.6	-1.8	8.9	0.1	-4.0	-13.2
CC1(C(=O)Nc2cnc3ccccc3c2)CCN1Cc1cc2ccccc2o1 (centres undefined)	-16.2	-5.3	-8.7	2.7	34.8*	9.7
CCC(=O)Nc1ccc(NC(=O)CSc2nnnn2Cc2ccccc2)cc1C	7.6	0.0	5.4	6.7	1.5	-3.5
CC(=O)Oc1ccc(Cl)cc1CN(C(C)=O)C1CCCCC1	12.6	-5.8	-2.0	-0.2	-14.9	-5.0
CCS(=O)(=O)N1Cc2ccccc2CC1C(=O)Nc1nc(C)cs1 (centres undefined)	-10.6	-1.3	6.3	-0.5	31.8*	-8.5
O=C(CN1C(=O)NC2(CCCc3ccccc32)C1=O)NCc1cccs1 (centres undefined)	7.0	-1.0	13.9	0.9	3.7	-14.7
O=C(Nc1ccc(OC(F)(F)F)cc1)C1CCCN(C(=O)c2ccc(Cl)cc2)C1 (centres undefined)	-14.5	0.5	-13.8	20.0*	13.5	30.7
COc1ccccc1NCC(=O)N/N=C/C=C/c1ccccc1	-15.5	-3.2	-10.2	-0.5	23.9*	10.8
O=C(NCC(c1ccco1)N1CCCC1)c1cccc(NS(=O)(=O)c2ccccc2)c1 (centres undefined)	8.6	-7.8	-26.6	2.9	-2.4	90.4*
CC1(c2ccccc2)NC(=O)N(Cc2ccc([N+](=O)[O-])cc2)C1=O (centres undefined)	9.5	-4.9	5.0	1.5	5.3	-5.3
Cc1cccnc1CN1CCN(C(=O)c2cc(COc3ccc4ncccc4c3)on2)CC1	3.7	-2.9	-3.7	14.9	18.3	17.6
COc1cc2[nH]c(C(=O)N3CCN(c4ccccc4F)CC3)cc2c(OC)c1OC	11.5	-4.5	18.4	0.9	-19.1	-20.8
Cc1onc(-c2ccccc2Cl)c1NC(=O)NCc1cccs1	13.7	-2.5	3.4	0.7	-11.5	-4.7
CCOC(=O)NNC(=O)C1CCC(C)CC1 (centres undefined)	9.4	-3.4	11.6	19.3*	5.7	-11.2
Cc1ccc(C(C)(C)C)c(OCCN2CCCC2)c1	16.5	-9.7	-24.2	1.2	-1.1	66.8*
S=C(Nc1ccc(Br)cc1)Nc1ccc2c(c1)OCCO2	-15.4	-1.2	-11.1	2.7	1.1	30.6*
Cc1ccc(-n2nc3c(c2NC(=O)CC(C)C)CS(=O)(=O)C3)c(C)c1	-5.3	0.5	11.2	-0.2	11.2	-6.9
O=C(C1CC(c2ccc(F)cc2)=NO1)N1CCCCC1 (centres undefined)	13.8	-3.1	-2.1	0.5	-12.0	2.8
O=S(=O)(c1ccccc1)[C@@]1(c2ccccc2)C[C@@H]2ON=C(c3cccc(-c4ccccc4)c3)[C@@H]2C1	-4.7	-1.4	2.1	1.4	11.4	-0.6
Cc1nnc(SCC2=C(C(=O)O)N3C(=O)C(NC(=O)C(C)n4nc(C(F)(F)F)cc4C)C3SC2)s1 (centres undefined)	9.5	-6.6	4.4	0.5	-20.8	-8.1
CCOC(=O)C(=NCCOC)NNc1cc(Cl)ccc1Cl	14.7	-7.3	-2.1	0.6	-6.3	-0.5
SMILES	CHO-K1 Ca PAM	M1 ag	M1 PAM	M1 ag parental	CHO-K1 Ca antag	M1 antag
CC(=O)Nc1ccc(S(=O)(=O)NCCC(=O)OC(C)C(=O)NC2(C#N)CCCCC2)cc1 (centres undefined)	15.0	-0.7	9.1	-0.5	-9.4	-11.4
CCN(CC)CCC#CC(O)(c1ccccc1)c1ccccc1	23.0	-10.7	-27.1	6.8	-8.5	98.8*
COc1ccc(Nc2sc(C(=O)c3ccc(Cl)cc3)c(N)c2C(=O)Nc2ccccc2OC)cc1	13.4	38.6*	-5.4	19.6*	31.5*	44.0*
COc1cc(/C=C/C(=O)OCC(=O)N2c3ccccc3NC(=O)C2(C)C)cc(OC)c1OC	6.7	0.0	-13.4	8.7	-7.6	33.5*
Cc1ccc([C@@H]2C[C@H]3[C@@H](CN2S(=O)(=O)c2ccc(C)cc2)C(=O)C[C@@H](c2ccccc2F)N3S(=O)(=O)c2ccc(C)cc2)cc1	-1.4	3.8	10.5	0.3	17.1	-2.4
S=C(Nc1ccc(Nc2ccccc2)cc1)N1CCN(c2ncccn2)CC1	-4.8	-3.7	4.0	-0.2	5.2	1.0
Cc1ccccc1OCCC(=O)Nc1cc(S(=O)(=O)N2CCCCC2)ccc1N1CCN(C)CC1	-11.6	34.3*	-12.9	51.2*	8.1	19.1
CCN=C(Nc1cccc(F)c1)SC1CC(=O)N(c2ccc(OC)cc2)C1=O (centres undefined)	1.8	-3.9	-16.4	7.9	-1.9	20.8
O=C(Cc1ccc(Br)cc1)OCC(=O)N1CCc2ccccc2C1	19.8	-0.9	6.5	0.2	-9.8	-17.2
CCOC(=O)c1ccc(CNCc2ccc(Br)cc2)cc1	-10.7	3.1	-16.9	0.2	8.6	64.8*
CS(=O)(=O)N1CCc2cc(S(=O)(=O)Nc3ccc4c(c3)OCCO4)ccc21	2.9	2.8	-23.6	14.7	-1.1	32.8*
CCc1noc(C)c1C(=O)OCC(=O)c1ccccc1OC	-7.3	-2.6	-1.4	-0.2	-9.0	10.2
CC(C)(C)c1ccc(OCCCNC2CCCC2)cc1	-8.3	-10.0	-30.3	3.8	16.3	21.7*
OC(CCCN1CCCCC1)(c1ccccc1)c1ccc(C(F)(F)F)cc1 (centres undefined)	-4.6	-3.3	-30.1	1.4	3.9	81.9*
COc1ccc(OC)c(NC(=O)Nc2cc(C(=O)O)ccc2C)c1	22.7	-6.6	13.4	0.9	-3.1	1.2
O=C(NCc1ccccc1)N1CCN(CCO)CC1	6.2	-2.8	3.5	0.2	3.4	-10.0
O=C(CCCCCn1c(=S)[nH]c2ccc(N3CCOCC3)cc2c1=O)NC1CCN(Cc2ccccc2)CC1	-7.7	-8.8	-25.9	0.2	3.9	50.1*
O=C1CCCCC(=O)[C@H](O)C[C@H](COCc2ccccc2)O1	-8.3	.	.	-0.3	0.6	.
O=C(O)C(=Cc1cccc([N+](=O)[O-])c1)c1ccccc1	15.3	0.7	-2.2	0.1	-17.3	-1.5
O=C(COC(=O)c1ccc(NS(=O)(=O)c2ccc3c(c2)OCCO3)cc1)NC1CCS(=O)(=O)C1 (centres undefined)	-12.4	-9.2	3.0	-0.9	25.1*	-5.8
COc1ccccc1C(O)c1ncc(-c2cccc(C(F)(F)F)c2)[nH]1 (centres undefined)	29.1	-4.1	6.1	3.2	-25.5	-16.0
